Measurements from PubChem BioAssay AID1159580 (chemical genetic matrix, 2015).
Screen size: about 5,500 compounds; about 2,000 (36%) were called active. Another 18% or so got no clear call; they are omitted. Rule as the data show it: active = normalized growth mostly below about 0.91 (no sharp cut-off); inconclusive = no clear call, values can overlap the other calls; inactive = mostly above about 0.92. The list shows a part of the results.

Assay: chemical genetic growth profiling, strain panel (AID 1159580);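 also: tested at 20 µM; growth read once vehicle control cultures reached saturation at 30 °C; 1 = growth at the plate median or of vehicle wells; lower values mean less growth of the strain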
Conditions: S. cerevisiae deletion strains, growth OD
[1] = locus YAR019C, strain CDC15, stronger effect = lower value
[2] = locus YBL105C, strain PKC1, stronger effect = lower value
[3] = locus YBR135W, strain CKS1, stronger effect = lower value
[4] = locus YBR136W, strain MEC1, stronger effect = lower value
[5] = locus YBR160W, strain CDC28, stronger effect = lower value
[6] = locus YDL017W, strain CDC7, stronger effect = lower value
[7] = locus YDL028C, strain MPS1, stronger effect = lower value
[8] = locus YDL101C, strain DUN1, stronger effect = lower value
[9] = locus YDL108W, strain KIN28, stronger effect = lower value
[10] = locus YDL132W, strain cdc53, stronger effect = lower value
[11] = locus YDL214C, strain PRR2, stronger effect = lower value
[12] = locus YDR052C, strain DBF4, stronger effect = lower value
[13] = locus YDR054C, strain cdc34, stronger effect = lower value
[14] = locus YDR226W, strain ADK1, stronger effect = lower value
[15] = locus YDR477W, strain SNF1, stronger effect = lower value
[16] = locus YER123W, strain YCK3, stronger effect = lower value
[17] = locus YER133W, strain GLC7, stronger effect = lower value
[18] = locus YFL009W, strain cdc4, stronger effect = lower value
[19] = locus YFL029C, strain CAK1, stronger effect = lower value
[20] = locus YFR003C, strain YPI1, stronger effect = lower value
[21] = locus YFR019W, strain FAB1, stronger effect = lower value
[22] = locus YFR028C, strain CDC14, stronger effect = lower value
[23] = locus YGR040W, strain KSS1, stronger effect = lower value
[24] = locus YGR052W, strain FMP48, stronger effect = lower value
[25] = locus YGR092W, strain DBF2, stronger effect = lower value
[26] = locus YHR030C, strain SLT2, stronger effect = lower value
[27] = locus YHR079C, strain IRE1, stronger effect = lower value
[28] = locus YHR082C, strain KSP1, stronger effect = lower value
[29] = locus YHR205W, strain SCH9, stronger effect = lower value
[30] = locus YIL147C, strain SLN1, stronger effect = lower value
[31] = locus YJL095W, strain BCK1, stronger effect = lower value
[32] = locus YJL128C, strain PBS2, stronger effect = lower value
[33] = locus YJL157C, strain FAR1, stronger effect = lower value
[34] = locus YJR016C, strain ILV3, stronger effect = lower value
[35] = locus YJR066W, strain TOR1 (second series), stronger effect = lower value
[36] = locus YJR066W, strain TOR1, stronger effect = lower value
[37] = locus YKL048C, strain ELM1, stronger effect = lower value
[38] = locus YKL067W, strain YNK1, stronger effect = lower value
[39] = locus YKL101W, strain HSL1, stronger effect = lower value
[40] = locus YKL193C, strain SDS22, stronger effect = lower value
[41] = locus YKL203C, strain TOR2, stronger effect = lower value
[42] = locus YLR113W, strain HOG1, stronger effect = lower value
[43] = locus YLR133W, strain CKI1, stronger effect = lower value
[44] = locus YLR403W, strain SFP1, stronger effect = lower value
[45] = locus YML070W, strain DAK1, stronger effect = lower value
[46] = locus YMR001C, strain CDC5, stronger effect = lower value
[47] = locus YMR205C, strain PFK2 (second series), stronger effect = lower value
[48] = locus YMR277W, strain FCP1, stronger effect = lower value
[49] = locus YNL006W, strain LST8, stronger effect = lower value
[50] = locus YNL020C, strain ARK1, stronger effect = lower value
[51] = locus YNL161W, strain CBK1, stronger effect = lower value
[52] = locus YNL183C, strain NPR1, stronger effect = lower value
[53] = locus YNL207W, strain RIO2, stronger effect = lower value
[54] = locus YNL222W, strain SSU72, stronger effect = lower value
[55] = locus YNL307C, strain MCK1 (second series), stronger effect = lower value
[56] = locus YOL078W, strain AVO1, stronger effect = lower value
[57] = locus YOL136C, strain PFK27, stronger effect = lower value
[58] = locus YOR061W, strain CKA2, stronger effect = lower value
[59] = locus YOR119C, strain RIO1, stronger effect = lower value
[60] = locus YOR231W, strain MKK1, stronger effect = lower value
[61] = locus YOR329C, strain SCD5, stronger effect = lower value
[62] = locus YPL031C, strain PHO85, stronger effect = lower value
[63] = locus YPL153C, strain RAD53, stronger effect = lower value
[64] = locus YPL204W, strain HRR25, stronger effect = lower value
[65] = locus YPL209C, strain IPL1, stronger effect = lower value
[66] = locus YPL256C, strain CLN2, stronger effect = lower value
[67] = locus YPR025C, strain CCL1, stronger effect = lower value
[68] = locus YPR106W, strain ISR1, stronger effect = lower value
[69] = locus YPR111W, strain DBF20, stronger effect = lower value
[70] = strain NNK1, stronger effect = lower value
[71] = strain TSCII, stronger effect = lower value

Measured: normalized growth

COc1ccc(-c2cc(NS(=O)(=O)c3cccc(F)c3)n(-c3ccc(Cl)c(Cl)c3)n2)cc1
inactive: [1] 0.961 | [2] 0.971 | [3] 0.977 | [4] 0.965 | [5] 0.963 | [6] 0.97 | [7] 0.945 | [8] 0.979 | [9] 0.975 | [10] 0.977 | [11] 0.92 | [12] 0.984 | [13] 0.966 | [14] 0.961 | [15] 0.903 | [16] 0.908 | [17] 0.94 | [18] 0.947 | [19] 0.961 | [20] 0.98 | [21] 0.931 | [22] 0.965 | [23] 0.894 | [24] 0.954 | [25] 0.838 | [27] 0.888 | [28] 0.873 | [29] 0.856 | [30] 0.959 | [31] 0.888 | [32] 0.921 | [33] 0.939 | [34] 0.972 | [35] 0.922 | [36] 0.87 | [37] 0.929 | [38] 0.91 | [39] 0.87 | [40] 0.968 | [41] 0.995 | [43] 0.912 | [44] 0.924 | [45] 0.906 | [46] 0.956 | [47] 0.937 | [48] 0.947 | [49] 0.966 | [50] 0.89 | [51] 0.971 | [52] 0.956 | [53] 0.973 | [54] 0.958 | [55] 0.839 | [56] 0.976 | [57] 0.887 | [58] 0.87 | [59] 0.944 | [60] 0.873 | [61] 0.967 | [62] 0.913 | [63] 0.915 | [64] 0.905 | [65] 0.97 | [67] 0.966 | [68] 0.963 | [69] 0.942 | [70] 0.961 | [71] 0.962
active: [26] 0.635 | [42] 0.811 | [66] 0.828

O=S(=O)(Nc1ccc(-n2nc(C(F)(F)F)cc2-c2cccs2)cc1)c1ccc(F)cc1
inactive: [1] 0.993 | [2] 0.979 | [3] 0.997 | [4] 0.991 | [5] 0.998 | [6] 0.99 | [7] 0.995 | [8] 0.993 | [9] 1 | [10] 0.989 | [11] 0.986 | [12] 0.98 | [13] 0.982 | [14] 0.996 | [15] 0.991 | [16] 0.979 | [17] 0.973 | [18] 0.991 | [19] 0.994 | [20] 0.99 | [21] 0.985 | [22] 0.997 | [23] 0.987 | [24] 1.04 | [25] 0.99 | [26] 1.01 | [27] 0.993 | [28] 1.06 | [29] 0.983 | [30] 0.99 | [31] 1.04 | [32] 0.951 | [33] 0.979 | [34] 0.999 | [35] 0.956 | [36] 1.04 | [37] 0.991 | [38] 0.991 | [39] 0.995 | [40] 0.986 | [41] 1.04 | [42] 0.938 | [43] 0.983 | [44] 0.972 | [45] 0.992 | [46] 0.989 | [47] 0.995 | [48] 0.992 | [49] 0.991 | [50] 0.987 | [51] 0.989 | [52] 1.02 | [53] 0.993 | [54] 0.99 | [55] 0.996 | [56] 0.994 | [57] 0.973 | [58] 0.998 | [59] 1.05 | [60] 0.974 | [61] 0.988 | [62] 0.986 | [63] 0.997 | [64] 0.966 | [65] 0.988 | [66] 0.94 | [67] 0.993 | [68] 0.978 | [69] 0.974 | [70] 0.975 | [71] 0.995
